Reference: PubChem BioAssay AID1159580 (chemical genetic matrix, 2015)
Several values for one entry are separate records, joined by “and”; a condition that tells them apart may be missing. Equal entries are not always repeated. Screen size: about 5,500 compounds; about 2,000 (36%) were called active. Inconclusive results (about 18%) are left out. Rule as the data show it: active = normalized growth mostly below about 0.91 (no sharp cut-off); inconclusive = no clear call, values can overlap the other calls; inactive = mostly above about 0.92. The list shows a part of the results.

Experiment: chemical genetic growth profiling, strain panel (AID 1159580);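 also: tested at 20 µM; growth read once vehicle control cultures reached saturation at 30 °C; 1 = growth at the plate median or of vehicle wells; lower values mean less growth of the strain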
Details: growth OD
[1] = S. cerevisiae deletion strains, locus YAL013W, strain DEP1, active compounds read low
[2] = S. cerevisiae deletion strains, locus YBR229C, strain ROT2, active compounds read low
[3] = S. cerevisiae deletion strains, locus YDL101C, strain DUN1, active compounds read low
[4] = S. cerevisiae deletion strains, locus YDR150W, strain NUM1, active compounds read low
[5] = S. cerevisiae deletion strains, locus YEL061C, strain CIN8, active compounds read low
[6] = S. cerevisiae deletion strains, locus YGR078C, strain PAC10, active compounds read low
[7] = S. cerevisiae deletion strains, locus YHR030C, strain SLT2, active compounds read low
[8] = S. cerevisiae deletion strains, locus YHR087W, strain rtc3, active compounds read low
[9] = S. cerevisiae deletion strains, locus YJR043C, strain POL32, active compounds read low
[10] = S. cerevisiae deletion strains, locus YJR075W, strain HOC1, active compounds read low
[11] = S. cerevisiae deletion strains, locus YLR039C, strain RIC1, active compounds read low
[12] = S. cerevisiae deletion strains, locus YLR058C, strain SHM2 (second series), active compounds read low
[13] = S. cerevisiae deletion strains, locus YLR085C, strain ARP6, active compounds read low
[14] = S. cerevisiae deletion strains, locus YLR262C, strain YPT6, active compounds read low
[15] = S. cerevisiae deletion strains, locus YML094W, strain GIM5, active compounds read low
[16] = S. cerevisiae deletion strains, locus YMR219W, strain ESC1, active compounds read low
[17] = S. cerevisiae deletion strains, locus YMR263W, strain SAP30, active compounds read low
[18] = S. cerevisiae deletion strains, locus YNL153C, strain GIM3, active compounds read low
[19] = S. cerevisiae deletion strains, locus YNL298W, strain CLA4 (second series), active compounds read low
[20] = S. cerevisiae deletion strains, locus YNL322C, strain KRE1, active compounds read low
[21] = S. cerevisiae deletion strains, locus YNR030W, strain Alg12, active compounds read low
[22] = S. cerevisiae deletion strains, locus YPL055C, strain LGE1, active compounds read low
[23] = S. cerevisiae deletion strains, locus YPL241C, strain CIN2, active compounds read low
[24] = S. cerevisiae deletion strains, locus YPR135W, strain CTF4, active compounds read low
[25] = S. cerevisiae deletion strains, locus YMR307W, strain GAS1, active compounds read low

Measured: normalized growth

Fc1cccc(Cl)c1CSc1nncn1-c1ccc(OCc2ccccc2)cc1
inactive: [1] 0.976 | S. cerevisiae deletion strains, locus YAR019C, strain CDC15, active compounds read low 0.991 | S. cerevisiae deletion strains, locus YBL105C, strain PKC1, active compounds read low 1.01 | S. cerevisiae deletion strains, locus YBR135W, strain CKS1, active compounds read low 1 | S. cerevisiae deletion strains, locus YBR136W, strain MEC1, active compounds read low 1 | S. cerevisiae deletion strains, locus YBR160W, strain CDC28, active compounds read low 1.01 | [2] 0.991 | S. cerevisiae deletion strains, locus YCL061C, strain MRC1, active compounds read low 0.968 | S. cerevisiae deletion strains, locus YDL017W, strain CDC7, active compounds read low 1.01 | S. cerevisiae deletion strains, locus YDL028C, strain MPS1, active compounds read low 1 | [3] 0.997 and 0.986 | S. cerevisiae deletion strains, locus YDL108W, strain KIN28, active compounds read low 1 | S. cerevisiae deletion strains, locus YDL132W, strain cdc53, active compounds read low 0.994 | S. cerevisiae deletion strains, locus YDL214C, strain PRR2, active compounds read low 0.97 | S. cerevisiae deletion strains, locus YDR052C, strain DBF4, active compounds read low 0.996 | S. cerevisiae deletion strains, locus YDR054C, strain cdc34, active compounds read low 1.01 | [4] 0.909 | S. cerevisiae deletion strains, locus YDR226W, strain ADK1, active compounds read low 0.999 | S. cerevisiae deletion strains, locus YDR477W, strain SNF1, active compounds read low 0.983 | [5] 0.956 | S. cerevisiae deletion strains, locus YER123W, strain YCK3, active compounds read low 0.958 | S. cerevisiae deletion strains, locus YER133W, strain GLC7, active compounds read low 0.974 | S. cerevisiae deletion strains, locus YFL009W, strain cdc4, active compounds read low 1.01 | S. cerevisiae deletion strains, locus YFL029C, strain CAK1, active compounds read low 1 | S. cerevisiae deletion strains, locus YFR003C, strain YPI1, active compounds read low 1.01 | S. cerevisiae deletion strains, locus YFR019W, strain FAB1, active compounds read low 0.955 | S. cerevisiae deletion strains, locus YFR028C, strain CDC14, active compounds read low 0.997 | S. cerevisiae deletion strains, locus YGR040W, strain KSS1, active compounds read low 0.979 | S. cerevisiae deletion strains, locus YGR052W, strain FMP48, active compounds read low 1.05 | [6] 0.984 | S. cerevisiae deletion strains, locus YGR092W, strain DBF2, active compounds read low 0.988 | [7] 0.811 and 1.12 | S. cerevisiae deletion strains, locus YHR079C, strain IRE1, active compounds read low 1.03 | S. cerevisiae deletion strains, locus YHR082C, strain KSP1, active compounds read low 1.24 | [8] 0.983 | S. cerevisiae deletion strains, locus YHR205W, strain SCH9, active compounds read low 0.955 | S. cerevisiae deletion strains, locus YIL147C, strain SLN1, active compounds read low 1 | S. cerevisiae deletion strains, locus YJL095W, strain BCK1, active compounds read low 1.04 | S. cerevisiae deletion strains, locus YJL128C, strain PBS2, active compounds read low 1.01 | S. cerevisiae deletion strains, locus YJL157C, strain FAR1, active compounds read low 0.969 | S. cerevisiae deletion strains, locus YJR016C, strain ILV3, active compounds read low 0.997 | [9] 0.98 | S. cerevisiae deletion strains, locus YJR066W, strain TOR1 (second series), active compounds read low 0.967 | S. cerevisiae deletion strains, locus YJR066W, strain TOR1, active compounds read low 1.23 | [10] 0.988 | S. cerevisiae deletion strains, locus YKL048C, strain ELM1, active compounds read low 0.977 | S. cerevisiae deletion strains, locus YKL067W, strain YNK1, active compounds read low 0.999 | S. cerevisiae deletion strains, locus YKL101W, strain HSL1, active compounds read low 0.989 | S. cerevisiae deletion strains, locus YKL190W, strain CNB1, active compounds read low 0.985 | S. cerevisiae deletion strains, locus YKL193C, strain SDS22, active compounds read low 0.996 | S. cerevisiae deletion strains, locus YKL203C, strain TOR2, active compounds read low 1.06 | [11] 0.792 | [12] 0.991 | [13] 0.831 | S. cerevisiae deletion strains, locus YLR113W, strain HOG1, active compounds read low 1.01 | S. cerevisiae deletion strains, locus YLR133W, strain CKI1, active compounds read low 0.949 | [14] 0.838 | S. cerevisiae deletion strains, locus YLR403W, strain SFP1, active compounds read low 0.965 | S. cerevisiae deletion strains, locus YML070W, strain DAK1, active compounds read low 0.958 | [15] 0.948 | S. cerevisiae deletion strains, locus YMR001C, strain CDC5, active compounds read low 1 | S. cerevisiae deletion strains, locus YMR205C, strain PFK2 (second series), active compounds read low 0.965 | [16] 0.985 | [17] 0.963 | S. cerevisiae deletion strains, locus YMR277W, strain FCP1, active compounds read low 0.988 | S. cerevisiae deletion strains, locus YNL006W, strain LST8, active compounds read low 0.994 | S. cerevisiae deletion strains, locus YNL020C, strain ARK1, active compounds read low 0.963 | [18] 0.977 | S. cerevisiae deletion strains, locus YNL161W, strain CBK1, active compounds read low 0.973 | S. cerevisiae deletion strains, locus YNL183C, strain NPR1, active compounds read low 0.98 | S. cerevisiae deletion strains, locus YNL207W, strain RIO2, active compounds read low 1 | S. cerevisiae deletion strains, locus YNL222W, strain SSU72, active compounds read low 0.995 | [19] 0.929 | S. cerevisiae deletion strains, locus YNL307C, strain MCK1 (second series), active compounds read low 0.963 | [20] 0.988 | [21] 0.964 | S. cerevisiae deletion strains, locus YOL078W, strain AVO1, active compounds read low 0.977 | S. cerevisiae deletion strains, locus YOL136C, strain PFK27, active compounds read low 0.952 | S. cerevisiae deletion strains, locus YOR061W, strain CKA2, active compounds read low 0.982 | S. cerevisiae deletion strains, locus YOR119C, strain RIO1, active compounds read low 1.04 | S. cerevisiae deletion strains, locus YOR231W, strain MKK1, active compounds read low 1.05 | S. cerevisiae deletion strains, locus YOR329C, strain SCD5, active compounds read low 1 | S. cerevisiae deletion strains, locus YPL031C, strain PHO85, active compounds read low 0.986 | [22] 0.847 | S. cerevisiae deletion strains, locus YPL153C, strain RAD53, active compounds read low 0.992 | S. cerevisiae deletion strains, locus YPL204W, strain HRR25, active compounds read low 0.973 | S. cerevisiae deletion strains, locus YPL209C, strain IPL1, active compounds read low 0.994 | [23] 0.949 | S. cerevisiae deletion strains, locus YPL256C, strain CLN2, active compounds read low 0.983 | S. cerevisiae deletion strains, locus YPR025C, strain CCL1, active compounds read low 1.01 | S. cerevisiae deletion strains, locus YPR106W, strain ISR1, active compounds read low 0.987 | S. cerevisiae deletion strains, locus YPR111W, strain DBF20, active compounds read low 0.986 | [24] 0.832 | S. cerevisiae deletion strains, strain NNK1, active compounds read low 0.984 | S. cerevisiae deletion strains, strain TSCII, active compounds read low 0.986

O=S(=O)(O)C1CCNCC1
inactive: S. cerevisiae deletion strains, locus YAL040C, strain CLN3, active compounds read low 0.981 | S. cerevisiae deletion strains, locus YCL061C, strain MRC1 (second series), active compounds read low 1 | S. cerevisiae deletion strains, locus YDR363W, strain ESC2, active compounds read low 0.943 | S. cerevisiae deletion strains, locus YER002W, strain NOP16, active compounds read low 1 | [10] 1.01 | [17] 0.997 | [25] 0.991 | [18] 1.02 | S. cerevisiae deletion strains, locus YNL175C, strain NOP13, active compounds read low 0.995 | S. cerevisiae deletion strains, locus YNL197C, strain WHI3, active compounds read low 0.995 | S. cerevisiae deletion strains, locus YNL224C, strain SQS1, active compounds read low 0.995 | S. cerevisiae deletion strains, locus YOR083W, strain WHI5 (second series), active compounds read low 0.993 | [23] 1

CN1CCN(C=Nc2ncc(C(F)(F)F)cc2Cl)CC1
inactive: [1] 0.986 | [2] 1.02 | [3] 0.946 | [4] 0.974 | [5] 1.01 | [6] 0.984 | [7] 0.957 | [8] 1.07 | S. cerevisiae deletion strains, locus YJL187C, strain SWE1, active compounds read low 1 | [9] 0.996 | [10] 0.989 | [11] 0.976 | [12] 0.996 | [13] 0.949 | [14] 0.995 | [15] 1.01 | [16] 1 | [17] 0.999 | [25] 1.01 | [18] 0.991 | [19] 0.975 | [20] 0.978 | [21] 1.02 | S. cerevisiae deletion strains, locus YOL006C, strain TOP1, active compounds read low 0.988 | [22] 1.04 | [23] 0.994 | [24] 0.927 | S. cerevisiae strains, strain wild type, active compounds read low 0.991
